# DAX1 inh-1 – inhibitors of DAX1 repression of SF-1 activated StAR promoter; HEK293T StAR-luciferase reporter, SF-1/DAX-1 repression relief; inhibition, % at 6.8 µM; 1.1% of 370,000 active;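 active means inhibition above the mean over all tested compounds plus 3 SD, cut at about 3.6% in these data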;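 further: 0% = DAX-1 cells with DMSO and 100% = cells lacking DAX-1 with DMSO; higher inhibition means more luminescence from relief of DAX-1 repression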
# SMARCA2 activ – activators of SMARCA2 function; 1% of 370,000 active; activation, % at 9.1 µM; MG213 cells, MMTV-luciferase reporter, dexamethasone, overnight; in the data active means activation above about 7.8%;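 further: 0% = vehicle wells and 100% = reference activator wells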
# ssDAF-12 act – activators of S. stercoralis DAF-12 nuclear receptor; HEK293 ssDAF-12/GRIP1 lit1-tk-luc reporter, luminescence; % of 3 µM dafachronic acid response; activation, % at 6.8 µM; 1% of 370,000 active;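 active means activation above the mean over all tested compounds plus 3 SD, cut at about 0.9% in these data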;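 further: 0% = DMSO-only wells and 100% = 3 µM delta7-dafachronic acid wells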
# hgDAF12 agonist – agonists of H. glycines DAF-12 nuclear receptor; HEK293 GAL4-hgDAF12 UAS-luciferase reporter, agonist luminescence; normalized to butyrate control; activation, % at 6.8 µM; 1.8% of 370,000 active; AID 687014;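 active means activation above a cutoff set at the mean of all screened compounds plus 3 SD, cut at about 10% in these data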;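 further: 0% = DMSO wells and 100% = sodium butyrate wells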
# DAX1 inh-2 – inhibitors of human orphan nuclear receptor DAX1 (NR0B1); P51843; HEK293 Gal4-DAX1 luciferase reporter, luminescence; inhibition, % at 6.75 µM; 0.99% of 340,000 active; AID 504766;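 active means inhibition above the mean over all tested compounds plus 3 SD, cut at about 4.2% in these data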;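 further: 0% = DAX1-transfected cells with DMSO and 100% = empty-vector control cells with DMSO; inhibition shows as a rise in luminescence from relieved DAX1 repression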
# Target sequence (P51843 207-470 limits assumed): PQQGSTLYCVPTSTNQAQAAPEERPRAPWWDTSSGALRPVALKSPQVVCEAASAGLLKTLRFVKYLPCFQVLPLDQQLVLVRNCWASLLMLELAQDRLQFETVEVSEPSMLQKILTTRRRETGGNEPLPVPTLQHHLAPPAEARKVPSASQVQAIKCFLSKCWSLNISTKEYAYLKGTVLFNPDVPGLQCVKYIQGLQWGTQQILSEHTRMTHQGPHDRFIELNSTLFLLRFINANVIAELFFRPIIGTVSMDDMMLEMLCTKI
# hcDAF12 agonist – activators of H. contortus DAF-12 nuclear receptor; HEK293 hcDAF-12 lit1-tk-luc reporter, luminescence; 0% DMSO, 100% Δ7-dafachronic acid; activation, % at 6.8 µM; 1.4% of 370,000 active;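 active means activation above the mean of all tested compounds plus 3 SD, cut at about 5.5% in these data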;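 further: 100% = response to 3 µM Δ7-dafachronic acid high control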
# Numbers without * were called inactive; x = no result shown. Shown are actives, neighbours in structure and some others; about 4.8% of the full set was active somewhere.
SMILES,DAX1 inh-1,SMARCA2 activ,ssDAF-12 act,hgDAF12 agonist,DAX1 inh-2,hcDAF12 agonist
O=C(NCC(=O)N(CCN1CCOCC1)C(C(=O)NC1CCCC1)c1cccs1)c1ccco1 (centres undefined),0.7,-2.8,-1.1,2.6,4.7*,1.5
O=c1cc(-c2ccc3c(c2)OCCO3)oc2ccc(Cl)cc12,1.7,2.8,0.6,12.2*,1.7,0.5
NC(=O)CSCc1nc2ccccc2s1,0.5,2.1,0.5,1.6,-0.1,6.0*
CC(=O)N/C(=C\c1ccccc1)C(=O)OCC(=O)c1c(N)n(CC(C)C)c(=O)n(C)c1=O,0.7,2.4,-1.0,-0.8,4.4*,-1.1
O=C1c2ccccc2NC(c2ccco2)N1O (centres undefined),0.1,-2.2,-0.9,0.2,4.4*,0.4
CCC(C)NC(=O)Cn1cc(S(=O)(=O)N2CCCC2)c(S(=O)(=O)N2CCCC2)c1 (centres undefined),-0.3,0.0,-0.8,3.3,0.9,-1.9
O=C(N/N=C/c1ccc([N+](=O)[O-])cc1)c1[nH]ncc1Br,1.9,6.7,0.1,8.8,4.7*,0.2
CCC(/C=C1\Sc2ccc(OC)cc2N1CC)=C\c1sc2ccc(OC)cc2[n+]1CCCS(=O)(=O)[O-],-0.4,-2.5,5.6*,-0.1,0.2,-1.1
Cc1ccc(OCC(=O)O/N=C(\N)c2cccc([N+](=O)[O-])c2)cc1C,0.1,1.4,-0.1,2.6,1.7,6.0*
CSc1nnc(SCC2=NNC(=O)SC2)s1,-0.3,-2.3,0.9*,1.1,0.4,-0.8
Cc1nc(N)sc1C(=O)N/N=C/c1c[nH]c2ccccc12,0.1,0.6,-0.6,10.7*,-1.1,4.5
NC(CO)(CO)COCc1ccccc1,-0.3,-2.6,1.3*,-0.2,0.5,1.8
Cc1ccc(C(=O)Nc2ccc3ccccc3c2)cc1,0.1,-1.6,-0.8,-2.0,-7.2,3.0
Cc1[nH]c2ccccc2c1/C=N/NC(=O)CNC(=O)c1ccccc1,-0.6,-2.5,-1.3,-0.6,0.0,-1.7
Cc1ccc2c(c1)c(-c1csc(N)n1)c(C)n2C,0.4,-1.3,1.6*,1.8,0.1,2.9
O=C(O)[C@H]1CCCN1C(=O)c1ccccc1N1C(=O)[C@@H]2Cc3c([nH]c4ccccc34)C(c3cccc(Cl)c3)N2C1=O (some centres undefined),0.9,2.6,0.3,0.1,3.8,5.5
COCCNC(=O)CCC(=O)NNc1nc2ccccc2c2nc(C)nn12,-0.4,0.9,-0.9,-0.3,0.2,-0.8
CNC(=O)c1cc2cc(OC)ccc2n1CCN(Cc1ccccc1)Cc1ccccc1,-1.1,-2.1,-1.6,-1.9,0.4,-1.8
COc1ccc(C(=O)OCC(=O)NCCN2C(=O)CSC2=O)cc1[N+](=O)[O-],-1.1,-3.0,-0.5,-1.4,1.0,-1.9
O=C(N/N=C\c1cn[nH]c1-c1ccccc1)c1cccnc1,0.8,4.3,-0.6,1.3,-0.1,2.2
COc1ccccc1C1C(C(N)=O)=C(C)Nc2ncnn21 (centres undefined),0.2,-3.1,-1.4,1.3,6.7*,0.2
O=S(=O)(CC1NCc2cc(F)ccc21)NCc1ccc(F)cc1 (centres undefined),-1.3,-0.7,-0.6,0.4,x,0.6
CCOCCCNCC(=O)Nc1ccc(OC(F)(F)F)cc1,0.0,-0.1,-1.1,0.0,-0.1,-0.9
Fc1cc(F)c2nc(Nc3nc4cc5c(cc4s3)OCO5)sc2c1,0.5,-0.5,-0.4,1.0,1.4,0.4
O=C(Nc1ccccc1)C1Cc2ccccc2CN1C(=O)c1ccco1 (centres undefined),2.6,4.4,1.0*,12.7*,2.6,6.3*
SMILES,DAX1 inh-1,SMARCA2 activ,ssDAF-12 act,hgDAF12 agonist,DAX1 inh-2,hcDAF12 agonist
CCOc1cc(/C=C2/C(=N)N3C(=NC2=O)SN=C3S(C)(=O)=O)ccc1OS(=O)(=O)c1ccccc1,x,x,x,x,0.4,x
Nc1ccc2nc(Cc3ccccc3)[nH]c2c1,-0.2,0.2,-1.4,-3.3,4.6*,1.0
Cc1nn(S(=O)(=O)c2cccc([N+](=O)[O-])c2)c(C)c1Br,-0.5,3.0,-1.5,2.7,2.1,-2.0
CCn1cnc2cc(NCc3ccc(Br)cc3)ccc21,2.0,1.1,-0.7,2.9,x,4.8
CC(=O)c1ccc(Oc2ncnc3sccc23)cc1,2.9,5.3,-0.6,11.0*,2.7,1.7
CN1CCC(N(C)C(=S)Nc2ccc(SC(F)F)cc2)CC1,-0.3,-4.8,-1.2,-2.2,-1.9,1.1
CCCN(CCC)C(=O)Cn1c2ccccc2c2nc(=O)cc(C)n21,0.6,-2.1,1.1*,-0.7,-0.8,4.4
NC(=O)c1cnn2c1NC(c1ccc(F)cc1)CC2C(F)(F)F (centres undefined),0.1,-2.1,-1.1,-0.6,-0.9,-1.6
O=C(Nc1ccc(Nc2ccccc2)cc1)C(Cl)(Cl)Cl,-0.9,-1.9,-0.6,2.4,-0.2,-1.0
NC(=O)c1c(NC(=O)c2ccc([N+](=O)[O-])o2)sc2c1CCCC2,-0.2,4.0,2.0*,0.7,-0.3,4.1
O=C(Cn1nnc(-c2ccccc2Cl)n1)N1CCCCC1,1.3,4.0,-0.1,6.6,4.6*,0.5
CCOC(=O)c1ccc(NC(=O)Nc2nc3ccccc3s2)cc1,-0.3,-3.3,-1.0,1.1,-0.3,1.8
COc1ccc(NC(=O)CCC(=O)N/N=C/c2ccncc2)cc1,0.1,-1.5,-1.1,-1.3,5.5*,-0.1
CCOC(=O)C1(CC2CCCCO2)CCN(S(=O)(=O)c2ccccc2)CC1 (centres undefined),0.3,-1.1,-1.6,-0.6,0.8,-0.3
CC(=O)Nc1ccc(C2=NN(C)C(=NCc3ccccc3)SC2)cc1,-1.4,-2.7,-1.8,-0.1,-1.1,-1.1
CNc1cncc(-c2c(OC)cccc2OC)n1,0.2,-5.0,-0.6,-0.4,x,-0.2
O=C1C(=O)N(c2cccc(Cl)c2)C(c2ccccc2[N+](=O)[O-])/C1=C(\O)c1ccccc1 (centres undefined),x,x,x,x,-0.9,x
S=C(Nc1ccccc1)Nc1ccccc1-n1cccc1,0.0,-3.8,0.5,0.4,x,5.7*
O=C(O)c1cc(=O)c2cc(Cl)ccc2o1,-0.8,-0.7,-0.8,0.1,-0.4,-0.4
COc1ccc(CN2CCC(C(=O)c3ccc(F)cc3)CC2)cc1,0.1,-2.2,-1.3,0.2,-1.3,1.1
CCN(CC)C(=O)N1CCN(S(=O)(=O)c2ccc(C)c(C)c2)CC1,-0.7,-1.0,-1.1,-3.8,-0.2,-1.8
Cn1cccc1C(=O)C(=O)Nc1ccccc1,3.8*,4.3,1.0*,12.5*,0.5,5.5
O=C1C(C=NCc2cccnc2)=C(O)c2ccccc21,3.3,5.2,0.3,12.1*,3.9,4.8
COc1ccc(CN(C(=O)c2cc3ccccc3oc2=O)C2CCS(=O)(=O)C2)cc1 (centres undefined),-0.3,2.5,-0.7,0.7,1.0,2.5
C=CCn1c(SC2CCOC2=O)nc2sc(CC)cc2c1=O (centres undefined),-0.8,-0.3,-1.3,1.5,0.1,-2.3
O=C(NC1CCCCC1)c1cc(C(=O)c2ccccc2Br)c[nH]1,0.1,-1.4,-1.6,-2.0,6.4*,-2.1

# Screening results as filed in PubChem.
